Compound activity: PubChem, National Center for Advancing Translational Sciences (NCATS)
The list is not random: actives were taken first. Their share in the collection is about 19%.
SW480 rerep – inducers of DNA re-replication in SW480 colon cancer cells; 1.8% of 340,000 active; SW480 DNA re-replication, Hoechst DNA content imaging, 48 h; AID 624297; Potency, µM (doses to about 46.1 µM), for inactives: top-dose re-replication activation, actives largely listed as activators; further: potency means the concentration at half of the fitted maximal effect; % of control where 0% means no effect; nearly all actives have a fitted effect of over 55% in size
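Readout is total intensity of Hoechst-stained nuclei, excited at 405 nm and collected at 500-530 nm. Compound treatment lasted 48 hr at 37 C in 5% CO2 before staining.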
BCR signal inh – chronic active BCR signaling inhibition; ABC-DLBCL IkBa-CBG/CBR reporter, luminescence ratio, 4 h; 0.05% of 340,000 active; Potency, µM (series often up to 46.1 µM), inactives show top-dose activity change, negative = inhibition, actives largely listed as inhibitors; AID 493014; active means well fitted inhibition curve with a large enough effect in the signal ratio, with a control signal flat, not every such curve was filed as active; inconclusive means small, poorly fitted or top-dose-only effect, or effect the other way, or a change in a side signal; the % refers to the signal ratio;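 further: potency means the concentration at half of the fitted maximal effect; plate controls were basal doxycycline-induced cells for no effect and cells given 10 µM MG132 for full effect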
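Compounds up to 46 uM were incubated four hours with TMD8 cells whose green CBG68 luciferase is fused to IkappaBalpha; red CBR luminescence normalised the signal, and concentration-effect curves were fitted to fusion, red and ratio data.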
IL-1B inflam inh – inflammasome signaling inhibition, IL-1 beta readout; THP-1 LPS/ATP IL-1B secretion, AlphaLISA, 16 h; hits give low values; activity change, % at 57.5 µM; 4.7% of 360,000 active; AID 743279; in the data active means activity change below about -50%; inconclusive means mostly about -30% to -49%; further: on the % scale 0 is the no-effect control and ±100 the full control effect
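Secreted IL-1B measured by AlphaLISA bead assay after 16 h compound exposure of THP-1 cells; compounds (final up to 57.5 uM) added 1 h before LPS (250 ng/mL) and ATP (1.25 mM) stimulation; lower signal means less secretion.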
MCF10A rereplic – inducers of DNA re-replication in MCF 10A breast cells; MCF 10A DNA re-replication, Hoechst nuclear intensity, 48 h; Potency, µM (series often up to 46.1 µM), without a hit: at the highest dose activity, positive = re-replication, most hits filed as activators; 2.9% of 350,000 active; AID 624296; further: potency means the concentration at half of the fitted maximal effect; % of control where 0% means no effect; nearly all actives have a fitted effect of over 50% in size
DT40 TDP1 no CPT – qHTS for Inhibitors of human tyrosyl-DNA phosphodiesterase 1 (TDP1): qHTS in cells in absence of CPT; DT40 Tdp1-/- hTDP1 cells, no CPT, ATP luminescence, 48 h; Potency, µM (highest dose often 46.2 µM), for inactives: top-dose activity change, negative = growth inhibition, most hits filed as inhibitors; 15% of 420,000 active; AID 686978, 2013; further: potency means the concentration at half of the fitted maximal effect; on the % scale 0 is the no-effect control and ±100 the full control effect; nearly all actives have a fitted effect of over 55% in size
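A cellular qHTS used chicken DT40 cells lacking endogenous Tdp1 but carrying stably transfected human TDP1. Compounds were applied without camptothecin, and cell growth kinetics were judged by ATP-dependent luminescence after ≥48 hr.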
DT40 TDP1 CPT – DT40-hTDP1 cell growth loss with CPT. Potency, µM (titrated, usually from 46.2 µM), for the others: at the top dose activity change, negative = growth inhibition, usual class: inhibitors. chicken DT40 Tdp1-/-;hTDP1 cells + 20 nM CPT, ATP luminescence, 48 h. 12% of 420,000 active; further: potency means the concentration at half of the fitted maximal effect; on the % scale 0 is the no-effect control and ±100 the full control effect; nearly all actives have a fitted effect of over 55% in size
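Chicken DT40 Tdp1-/- cells stably complemented with human TDP1 were seeded at 400 cells/well in medium containing 20 nM camptothecin, exposed to pin-transferred compounds, and grown at 37 °C for at least 48 hr. Viability was read as ATP luminescence.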
Starred values were filed as active, the others as inactive; ? = inconclusive; / = not tested or not shown; [ ] = another dose, or the depositor's remark. Unless noted, the call rests on the fitted dose curve; in most records, active means well fitted curve in the direction sought with a large enough effect; inconclusive means small, poorly fitted or top-dose-only effect, or another doubt; inactive means no such curve, though single readings can be large; an effect the other way counts as inactive or inconclusive.

SMILES	SW480 rerep	BCR signal inh	IL-1B inflam inh	MCF10A rereplic	DT40 TDP1 no CPT	DT40 TDP1 CPT
CCC1CN(CCNC(=O)c2cc(C)nn2CC)Cc2cc(OC)ccc2O1 (configuration not stated)	/	/	/	/	?	-3%[9.04 µM]
COc1ccccc1CCNC(=O)COc1cccc2c1OC(C)(C)C2	?	-3%	-17	-1%	23µM*	11%
CCc1nnc(NC(=O)CCc2ccc(C)o2)s1	-6%	9%	-11	0%	-13%	-23%
Cc1c(-c2nsc(NC(=O)c3ccc(Cl)cc3)n2)nnn1-c1ccc(C(C)C)cc1	/	/	/	/	9.2µM*	10µM*
Cc1c(C(=O)O)[nH]c2c1C(=O)CC(c1ccc(C(C)(C)C)cc1)C2 (configuration not stated)	-5%	7%	12	1%	22%	3%
O=C(Nc1ccc(F)cc1)N1CCC(c2nc3c(nnn3Cc3ccccc3Cl)c(=O)[nH]2)CC1	4%	?	-74*	1%	?	?
COc1ccc(C(O)c2cnc(C)n2Cc2ccccc2)cc1 (configuration not stated)	/	/	24	/	18µM*	?
CN(C)S(=O)(=O)c1cccc(NC(=S)NC23CC4CC(CC(C4)C2)C3)c1	?	?	-5	?	?	?
COc1cccc(-c2ccc3ncnc(NCc4cccnc4)c3c2)c1	-8%	?	/	0%	?	12µM*
S=C(NCCc1ccncc1)Nc1ccccc1	-1%	-3%	-6	5%	-27%	-25%
CCOc1ccc(C(=O)NCc2ccco2)cc1	2%	-1%	-4	?	-27%	?
O=C1N=C(c2ccccc2)S/C1=C\c1cccs1	-10%	?	-25	-4%	-19%	-27%
CC(C)(C)NC(=O)N1CCC(C(=O)O)CC1	/	-2%	/	/	-2%	-12%
O=C(Nc1ccc2c(c1)OCCO2)C(=O)c1c[nH]c2ccccc12	4.6µM*	?	?	9.2µM*	?	10µM*
O=C(CSc1nnc(NC(=O)C2CC2)s1)NCc1ccccc1Cl	1%	-3%	30	0%	-11%	-17%
COc1ccc(NC(=O)c2cnc[nH]2)cc1	/	/	/	/	?	-28%
Cc1ccc2nc(Cl)c3nnnn3c2c1	1.8µM*	?	-94*	2.6µM*	2.6µM*	1.8µM*
CC(Nc1ncnc2ccccc12)c1ccccc1 (configuration not stated)	?	1%	-14	23%	0.73µM*	1.2µM*
COc1cc2c(cc1OC)C1(Nc3c-2c(-c2ccccc2)nn3-c2ccccc2)C(=O)Nc2ccccc21 (configuration not stated)	5.2µM*	16%	7	?	?	?
CCC(C)NC(=O)c1ccc(CSCc2ccc(Cl)cc2)o1 (configuration not stated)	-2%	3%	-11	16%	26µM*	-25%
CN(CC(=O)Nc1ccccc1Br)C(=O)CNC(=O)Cc1cccc2ccccc12	-10%	2%	13	0%	?	-19%
NC(=S)NN=C1c2ccccc2-c2ccccc21	-19%	?	-15	-1%	2.9µM*	5.2µM*
CN(C)c1ccc(CNC(=O)c2ccc3nc(Cc4ccccc4)oc3c2)cc1	/	/	/	/	21µM*	?
COc1ccc(/C(C)=N/NC(=O)c2cccc(S(=O)(=O)N3CCCC3)c2)c(O)c1	?	-8%	115	?	2.9µM*	5.2µM*
O=C(C[n+]1cc(-c2ccc(Cl)cc2)n2c1CCC2)N1c2ccccc2Sc2ccccc21	-4%	?	-57*	-5%	13µM*	9.2µM*
SMILES	SW480 rerep	BCR signal inh	IL-1B inflam inh	MCF10A rereplic	DT40 TDP1 no CPT	DT40 TDP1 CPT
CCCCN(CC)CCNC(=O)C1CCN(S(=O)(=O)c2cccc3nsnc23)CC1	-8%	6%	16	8%	2%	7%
Cc1ccc(-n2nc(C(=O)N3CCC(C)CC3)c(=O)n(C)c2=O)cc1	/	/	/	/	-17%	-8%
CCN(CC)CCC(c1cc(OC)c(OC)c(OC)c1)c1c(OC)cc(OC)c2ccc(=O)oc12 (configuration not stated)	6%	-6%	6	?	?	?
O=C(C[C@H]1C/C=C\CCCCC(=O)OC[C@H]2CCCN2C1=O)N[C@H](CO)Cc1ccccc1	-8%	-2%	21	2%	?	?
Cc1cccc(N(CC(=O)NCCc2ccccc2)C(=O)CCC(=O)Nc2ccccn2)c1C	6%	?	-5	4%	?	-7%
Cc1nn(-c2ccc(Cl)cc2Cl)c(C)c1C(=O)O	9%	-3%	14	2%	-6%	0%
COC(=O)c1ccccc1NC(=O)Cn1ncc2c(C)n(Cc3ccc(F)cc3)c(C)c2c1=O	/	/	/	/	?	21µM*
CCN(CC)CCCNC(=O)c1cc(-c2ccc(O)cc2)on1	-5%	-8%	0	2%	-13%	-4%
CCOc1ccc(OCC)c(NC(=O)c2nnn(CC(=O)Nc3cc(Cl)ccc3OC)c2N)c1	/	/	/	/	-19%	-15%
CCCn1c(SCC(=O)NC2CCCC2)nnc1C(C)C	18µM*	-11%	-2	0%	-12%	1%
Cc1cccc(-c2nc(SCC(=O)Nc3ccc4c(c3)OCCO4)c(-c3ccccc3)[nH]2)c1	/	/	/	/	21µM*	?
N#C/C(=C/c1ccc(O)c(O)c1)C(=O)NCc1ccc(Cl)cc1	?	?	-6	6%	?	26µM*
